Bioassay records: PubChem, several laboratories
A selection: hits, their analogues and other compounds. The true share with any hit is near 3.7%.
tim10-1 inh: growth inhibitors of tim10-1 mutant yeast, primary screen, luminescence, uHTS | S. cerevisiae tim10-1 ts strain growth, BacTiter-Glo, 24 h | inhibition, % at 20 µM | 330,000 compounds, 2.2% hits | AID 463190, 2010;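 active = inhibition of at least 40%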;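 note: mutant grown at 25 °C; 0% = DMSO wells with yeast and 100% = wells holding no yeast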
PfHsp90 set2: growth inhibition of PfHsp90-expressing yeast, primary screen, antimalarial PfHsp90 inhibitor project, S. cerevisiae, BacTiter-Glo luminescence, single point, set 2; AID 504621, 2011; 310,000 compounds, 0.32% hits; inhibition, % at 9.4 µM; BacTiter-Glo ATP, 48 h; yeast lacking PDR1 and PDR3 efflux regulators;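 active = every replicate shows inhibition above about 80%, whatever the replicate mean, limit read from the data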;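 note: 0% = DMSO neutral controls and 100% = 20 µM radicicol positive controls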
tim23-1 inh: growth inhibitors of tim23-1 mutant yeast, primary screen, luminescence, uHTS; S. cerevisiae tim23-1 growth, BacTiter-Glo luminescence, 24 h; inhibition, % at 20 µM; 330,000 compounds, 1.3% hits; AID 463212, 2010;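 active = growth inhibition of the mutant yeast at or above 50%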;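 note: temperature-sensitive mutant grown at 25 °C; plate controls were DMSO-treated mutant yeast for no effect and medium wells lacking yeast for full effect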
V-ATPase pHluor: regulators of yeast V-ATPase proton pumping, primary screen, pHLuorin cytosolic pH fluorescence; S. cerevisiae; response, % at 10 µM; 350,000 compounds, 0.37% hits; AID 504577, 2011; in the data active = response mostly above about 7.3%, no sharp cut-off; inactive = mostly below about 5.4%; note: actives read high
TIM10 inh: growth inhibitors of isogenic TIM10 control yeast, primary screen, counter-screen for tim10-1 yeast inhibitor project, luminescence, uHTS | S. cerevisiae TIM10 strain growth, BacTiter-Glo luminescence, 24 h | AID 463195, 2010 | inhibition, % at 10 µM | 330,000 compounds, 1.4% hits;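 active = inhibition of 40% or more at the single tested concentration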;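 note: wild-type TIM10 isogenic control strain grown at permissive 25 °C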
tim10-1 confirm: growth inhibitors of tim10-1 mutant yeast, confirmation, single concentration, luminescence, S. cerevisiae | shares compounds with tim10-1 inh | S. cerevisiae tim10-1 ts strain growth, BacTiter-Glo, 24 h | 7,400 compounds, 56% hits | AID 463213, 2010 | inhibition, % at 20 µM;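 active = inhibition of yeast growth at or above a set limit in either of two repeat tests at 20 µM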;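 note: tim10-1 mutant grown at permissive 25 °C to find synthetic lethal compounds; 0% = DMSO yeast wells and 100% = medium wells without yeast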
* hit, by the source's call; . = not tested or not shown.

SMILES | tim10-1 inh | PfHsp90 set2 | tim23-1 inh | V-ATPase pHluor | TIM10 inh | tim10-1 confirm
COc1cc(CNC[C@H]2O[C@@H](n3cc(C)c(=O)[nH]c3=O)C[C@@H]2O)ccc1OCc1cccc(Cl)c1 | . | . | . | -2 | . | .
COc1ccc(N/N=C(\C#N)C(N)=O)cc1 | -81 | 4 | -139 | 6 | -147 | .
CCC(C)(C)n1nnnc1C(c1ccc(C)cc1)N1CCC(C)CC1 (stereo unspecified) | 41* | -12 | 45 | -3 | 38 | 36*
N=c1c2ccccc2nnn1-c1cccc(C(F)(F)F)c1 | -10 | 5 | -2 | -1 | 6 | .
CC1CCc2c(sc(N)c2C(N)=O)C1 (stereo unspecified) | 41* | . | 17 | -3 | 1 | 25
N#C/C(=C/c1ccc(-c2ccc(S(N)(=O)=O)cc2)o1)C(=O)Nc1ccccc1 | 3 | -14 | -15 | -1 | -3 | .
O=C(NCCc1ccccc1)C1CC(=O)N(C2CCCC2)C1 (stereo unspecified) | -8 | -7 | 8 | 0 | 6 | .
Nc1c(C(=O)c2ccccc2)sc2snc(SCC(=O)c3ccccc3)c12 | 62* | -13 | 28 | -6 | 18 | 66*
CCCCCCSC1=C(C#N)C(c2ccc(C)o2)CC(=O)N1 (stereo unspecified) | 41* | 4 | 32 | 0 | 24 | 7
N/C(=N\OC(=O)CCCc1ccccc1)c1ccccc1Cl | 50* | 0 | 49 | 1 | 31 | 59*
COc1ccc(-c2n[nH]c(C)c2-c2cc(OC)ccc2O)cc1 | 18 | -13 | 7 | 1 | 2 | .
CCCCCCc1cc2cc(C(N)=O)c(=N)oc2cc1O | 42* | . | 13 | . | 15 | 18
Cc1ccc(-n2nnnc2SCC(=O)N2CCc3ccccc3C2)c(C)c1 | 44* | 13 | 42 | -1 | 6 | 32*
O=C1CN(C(=O)/C=C/c2ccc(Cl)cc2)c2ccccc2N1 | -1 | -10 | 39 | -1 | 18 | .
CSCCC(NC(=O)c1ccccc1Br)C(=O)NC(C)CCc1ccccc1 (stereo unspecified) | 76* | 1 | 1 | 5 | 4 | 0
O=c1[nH]c(CN2CCN(S(=O)(=O)c3ccc(Cl)cc3)CC2)nc2cc(Cl)ccc12 | 48* | 3 | 38 | 5 | 23 | 31*
CCN(Cc1ccncc1)C(=O)C1CCC(=O)N(Cc2ccc(Cl)cc2)C1 (stereo unspecified) | -8 | -2 | -20 | 4 | -5 | .
CC(C)c1ccc(C(=O)NCCCN2CCOCC2)cc1 | 0 | 12 | -11 | -2 | -5 | .
CCc1nc(Nc2ccc3c(c2)OCCO3)c2oc3ccccc3c2n1 | 35 | 13 | 33 | 0 | 29 | .
Cc1cc(-c2nn3c(-c4ccccc4)nnc3s2)c2ccccc2n1 | 31 | -7 | 17 | -3 | 27 | .
N#C/C(=N/Nc1ccc(OC(F)(F)F)cc1)C(N)=S | 48* | -62 | 26 | 0 | 26 | 57*
Cc1[nH][nH]c(=O)c1C(c1ccc(-c2cccc(C(=O)O)c2)o1)c1c(C)[nH][nH]c1=O | 8 | 26 | 12 | -3 | 6 | .
COc1ccccc1NS(=O)(=O)c1cc(-c2cnc(C3CC3)o2)ccc1C | 45* | 5 | 45 | -4 | -2 | 12
CNC(=O)/C(C#N)=C/c1c(N2CCCCCC2)nc2c(C)cccn2c1=O | 18 | -8 | 39 | -7 | 21 | .
COc1ccc(-n2cc(CN(C)C(C)c3ccncn3)c(-c3cccc(F)c3)n2)cc1 (stereo unspecified) | -14 | . | 20 | -5 | 16 | .
SMILES | tim10-1 inh | PfHsp90 set2 | tim23-1 inh | V-ATPase pHluor | TIM10 inh | tim10-1 confirm
O=C(COC(=O)c1ccc(-c2ccc([N+](=O)[O-])cc2)o1)NC(=O)NC1CCCCC1 | 42* | -6 | 35 | 2 | 1 | 19
COC(=O)c1ccc2[nH]c3c(c2c1)CC(C)CC3 (stereo unspecified) | 24 | -53 | 40 | 1 | 19 | .
CCN1CCN(c2ccc(S(=O)(=O)N3CCCCC3)cc2N)CC1 | -1 | -22 | -11 | 1 | 8 | .
Cc1ccc(N(CC(=O)Nc2cc(C)cc(C)c2)S(=O)(=O)c2c(C)noc2C)cc1 | 36 | 5 | 28 | 0 | 29 | .
Cc1ccc(S(=O)(=O)N2CCCCC2)cc1NC(=O)CNc1ccc(C(F)(F)F)cc1 | 8 | . | 19 | -1 | 2 | .
COc1ccccc1NC(=O)N1CCCC(CNC(=O)c2ccccc2Cl)C1 (stereo unspecified) | 8 | 17 | 13 | -2 | 8 | .
O=C(CSc1nnc(-c2cccnc2)n1Cc1ccco1)c1ccc2ccccc2c1 | 45* | . | 27 | 1 | 7 | 13
O=C(COC(=O)c1cc(Br)ccc1O)c1ccc(F)cc1 | -7 | 18 | 7 | -1 | -13 | .
CN(CC(=O)Nc1ccccc1C(F)(F)F)C(=O)C1=COCCO1 | -17 | 18 | -2 | -2 | -9 | .
O=C(Nc1nc(-c2cc(F)ccc2F)cs1)C1=NN(c2ccccc2)C(=O)CC1 | 45* | -32 | 17 | -1 | 38 | 26
C#CCOCCOCCOCCNc1nc(N2CCN(C(=O)[C@H](CCCCN)n3cc(CN)nn3)CC2)nc(N2CCN(C(=O)[C@H](CCC(=O)O)n3cc([C@@H](N)CCCCN)nn3)CC2)n1 | 14 | 23 | 15 | -6 | 7 | .
Cc1ccc(S(=O)(=O)N2CCCCC2)cc1C(=O)Nc1ccc(N2CCOCC2)cc1 | 16 | 2 | 3 | 0 | 11 | .
C/C(=C\C(=O)c1ccccc1)NNc1nc2ccccc2s1 | 55* | -13 | 34 | -7 | 34 | 39*
CCNC(=S)NN=C1CCC(C(C)(C)C)CC1 (stereo unspecified) | 28 | 6 | 15 | -7 | -2 | .
O=C(Nc1nc2ccc(Br)cc2s1)c1ccco1 | 25 | -24 | 33 | -1 | 13 | .
COc1cc(C2C3=C(CC(C)(C)CC3=O)OC3=C2C(=O)CC(C)(C)C3)cc([N+](=O)[O-])c1O | 41* | -71 | 33 | -1 | 17 | 26
COc1cc(/C=C2\SC(=S)N(NC(=O)c3ccccc3O)C2=O)ccc1O | 44* | -6 | 34 | 1 | 31 | 32*
CCC(C)c1ccc(NC(=S)Nc2ccc(OC)c(OC)c2)cc1 (stereo unspecified) | 44* | 5 | 39 | -2 | 29 | 32*
CSc1ccc(S(=O)(=O)NCc2ccccc2C)cc1 | 47* | -3 | 41 | 1 | 17 | 25
CN(CC(=O)Nc1ccccc1Br)C(=O)c1ccccc1OCc1ccccc1Cl | . | -42 | . | 0 | . | .
Cc1nc(NCc2ccccn2)c2c3c(sc2n1)CCCC3 | 41* | -51 | 39 | 3 | 16 | 41*
O=C(NCC(=O)N1CC=C(c2ccccc2)CC1)c1ccc(F)cc1 | -30 | . | -2 | 1 | -23 | .
Cc1nn(-c2cccc(Cl)c2)c2c1C(c1cccnc1)C(C#N)=C(N)O2 (stereo unspecified) | 41* | -14 | 15 | 2 | 21 | 31*
COc1ccc(N2C(=O)C(Cl)=C(N3CCCC(C)C3)C2=O)cc1 (stereo unspecified) | 42* | 4 | 32 | 1 | 28 | 29
